Measurements reported in paper PMC7862700, “An all-to-all approach to the identification of sequence-specific readers for epigenetic DNA modifications on cytosine”.

How the values were obtained:
Experiment in all cases: DAPPL (digital affinity profiling via proximity ligation, sequencing); 10 mM Tris-HCl pH 7.5, 50 mM NaCl, 1 mM DTT, 4% glycerol, room temperature, 30 min; GST-TFs on glutathione beads, 16-mer random dsDNA library, 0.1% formaldehyde crosslink after washing; high values mean tight binding
Conditions in all cases: protein: recombinant; tags: N-terminal GST; dsDNA, one strand shown
FLI1 = target: T1, FLI1 (Homo sapiens, UniProt Q01543 1-452)
T1 sequence: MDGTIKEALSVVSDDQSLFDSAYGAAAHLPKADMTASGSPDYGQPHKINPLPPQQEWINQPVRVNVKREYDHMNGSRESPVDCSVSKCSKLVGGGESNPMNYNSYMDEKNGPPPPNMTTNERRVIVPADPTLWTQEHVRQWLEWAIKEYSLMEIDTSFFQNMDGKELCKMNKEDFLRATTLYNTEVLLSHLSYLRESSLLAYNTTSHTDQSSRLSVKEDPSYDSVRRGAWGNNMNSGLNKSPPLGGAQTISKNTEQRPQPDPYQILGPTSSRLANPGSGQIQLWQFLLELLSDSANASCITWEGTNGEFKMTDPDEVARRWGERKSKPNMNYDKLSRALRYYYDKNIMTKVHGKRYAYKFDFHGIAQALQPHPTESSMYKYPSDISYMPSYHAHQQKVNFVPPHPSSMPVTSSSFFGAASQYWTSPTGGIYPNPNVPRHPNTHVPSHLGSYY
Method in brief: (§1)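 Pools of DNA-barcoded human transcription factors, expressed in yeast as GST fusions on glutathione beads and combined with a tag-only sample, were incubated with 200 nmole of a 16-mer random double-stranded DNA library. Incubation took 30 min at room temperature in Tris/NaCl/DTT/glycerol buffer and was followed by washing, 0.1% formaldehyde crosslinking, proximity ligation (BsaI/T4 ligase, 1 h, 37 °C), PCR amplification and sequencing on an Illumina NextSeq500. Binding signal is the ratio of a hexamer's read frequency for a factor to its frequency for the tag-only sample.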

ELK1 = target: T2, ELK1 (Homo sapiens, UniProt P19419 1-428)
T2 sequence: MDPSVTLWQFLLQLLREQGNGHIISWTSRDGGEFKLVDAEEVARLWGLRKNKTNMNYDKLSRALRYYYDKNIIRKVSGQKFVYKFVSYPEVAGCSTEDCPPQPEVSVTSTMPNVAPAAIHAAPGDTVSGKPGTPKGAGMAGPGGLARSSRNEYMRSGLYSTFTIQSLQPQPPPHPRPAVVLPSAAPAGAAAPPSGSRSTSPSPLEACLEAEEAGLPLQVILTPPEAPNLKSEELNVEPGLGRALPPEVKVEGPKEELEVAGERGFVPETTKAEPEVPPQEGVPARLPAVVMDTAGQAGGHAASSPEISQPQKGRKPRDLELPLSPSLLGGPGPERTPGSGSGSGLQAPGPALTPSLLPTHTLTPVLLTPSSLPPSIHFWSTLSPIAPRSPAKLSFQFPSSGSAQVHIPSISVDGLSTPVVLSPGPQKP
Method in brief: as §1

GABPA = target: T3, GABPA (Homo sapiens, UniProt Q06546 1-454)
T3 sequence: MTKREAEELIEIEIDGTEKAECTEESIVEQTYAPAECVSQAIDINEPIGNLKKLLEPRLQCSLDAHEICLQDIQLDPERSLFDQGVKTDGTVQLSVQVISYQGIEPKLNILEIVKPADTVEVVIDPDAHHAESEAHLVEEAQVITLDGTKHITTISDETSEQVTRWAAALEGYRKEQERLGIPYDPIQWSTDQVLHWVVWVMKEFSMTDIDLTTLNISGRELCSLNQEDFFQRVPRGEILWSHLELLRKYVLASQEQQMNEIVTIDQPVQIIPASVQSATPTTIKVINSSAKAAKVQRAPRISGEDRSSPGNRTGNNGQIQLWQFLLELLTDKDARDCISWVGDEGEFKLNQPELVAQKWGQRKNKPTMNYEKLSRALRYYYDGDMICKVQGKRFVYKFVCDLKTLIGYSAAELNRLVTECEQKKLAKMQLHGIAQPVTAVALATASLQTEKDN
Method in brief: as §1

ERG = target: T4, ERG (Homo sapiens, UniProt P11308 1-479)
T4 sequence: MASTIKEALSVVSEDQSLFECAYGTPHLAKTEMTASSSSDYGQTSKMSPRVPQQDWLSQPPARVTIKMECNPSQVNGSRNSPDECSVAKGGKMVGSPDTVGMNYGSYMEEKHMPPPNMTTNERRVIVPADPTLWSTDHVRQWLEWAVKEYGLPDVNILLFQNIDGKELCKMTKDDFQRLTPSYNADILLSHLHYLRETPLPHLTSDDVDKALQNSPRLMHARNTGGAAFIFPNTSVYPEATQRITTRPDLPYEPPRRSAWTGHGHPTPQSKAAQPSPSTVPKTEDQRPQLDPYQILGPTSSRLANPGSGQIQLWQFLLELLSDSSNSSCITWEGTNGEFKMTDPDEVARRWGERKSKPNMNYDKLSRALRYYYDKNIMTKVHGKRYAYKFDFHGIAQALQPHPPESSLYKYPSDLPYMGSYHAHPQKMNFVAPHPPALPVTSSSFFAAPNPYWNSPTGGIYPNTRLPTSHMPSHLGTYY
Method in brief: as §1

ELF1 = ELF1 (Homo sapiens, UniProt P32519 1-619)
Method in brief: as §1

EHF = target: T5, EHF (Homo sapiens, UniProt Q9NZC4 1-300)
T5 sequence: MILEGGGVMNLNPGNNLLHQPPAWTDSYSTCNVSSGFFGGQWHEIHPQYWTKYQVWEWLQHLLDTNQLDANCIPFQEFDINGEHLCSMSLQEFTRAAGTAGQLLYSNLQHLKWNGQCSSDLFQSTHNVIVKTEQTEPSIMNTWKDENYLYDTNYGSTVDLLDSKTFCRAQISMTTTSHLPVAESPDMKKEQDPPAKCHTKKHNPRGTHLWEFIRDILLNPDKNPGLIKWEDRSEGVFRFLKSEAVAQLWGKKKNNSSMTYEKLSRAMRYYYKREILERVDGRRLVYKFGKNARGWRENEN
Method in brief: as §1

SPI1 = SPI1 (Homo sapiens, UniProt P17947 1-270)
Method in brief: as §1

SPIB = SPIB (Homo sapiens, UniProt Q01892 1-262)
Method in brief: as §1

ELK3 = target: T6, ELK3 (Homo sapiens, UniProt P41970 1-407)
T6 sequence: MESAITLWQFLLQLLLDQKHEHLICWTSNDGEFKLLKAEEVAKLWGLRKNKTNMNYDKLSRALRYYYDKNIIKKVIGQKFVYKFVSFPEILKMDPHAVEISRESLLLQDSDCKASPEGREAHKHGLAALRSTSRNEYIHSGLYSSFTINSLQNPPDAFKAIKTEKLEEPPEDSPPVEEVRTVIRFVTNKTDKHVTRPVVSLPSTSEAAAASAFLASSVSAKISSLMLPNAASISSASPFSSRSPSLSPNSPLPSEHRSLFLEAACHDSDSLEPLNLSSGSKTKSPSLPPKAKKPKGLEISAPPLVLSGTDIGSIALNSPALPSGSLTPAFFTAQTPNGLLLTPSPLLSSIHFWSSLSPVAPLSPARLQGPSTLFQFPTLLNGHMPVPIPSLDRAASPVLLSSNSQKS
Method in brief: as §1

Chain of ELF1 (P32519 whole entry): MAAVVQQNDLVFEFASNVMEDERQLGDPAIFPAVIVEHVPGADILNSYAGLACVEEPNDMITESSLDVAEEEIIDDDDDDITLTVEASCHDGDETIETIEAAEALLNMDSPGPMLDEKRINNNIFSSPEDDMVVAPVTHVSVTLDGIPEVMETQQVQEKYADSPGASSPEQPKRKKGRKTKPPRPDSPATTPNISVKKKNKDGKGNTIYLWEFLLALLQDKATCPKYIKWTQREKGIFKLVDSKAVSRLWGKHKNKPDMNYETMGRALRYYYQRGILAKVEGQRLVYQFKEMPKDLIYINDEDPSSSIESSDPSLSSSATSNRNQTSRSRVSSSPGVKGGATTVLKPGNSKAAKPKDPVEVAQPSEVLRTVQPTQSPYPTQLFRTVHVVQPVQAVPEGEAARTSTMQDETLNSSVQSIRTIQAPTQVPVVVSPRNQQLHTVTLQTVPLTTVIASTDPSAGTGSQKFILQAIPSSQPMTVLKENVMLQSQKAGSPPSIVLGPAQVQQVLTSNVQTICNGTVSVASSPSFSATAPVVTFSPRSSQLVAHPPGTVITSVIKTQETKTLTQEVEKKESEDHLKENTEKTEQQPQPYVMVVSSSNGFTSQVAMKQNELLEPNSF
Chain of SPIB (Q01892 whole entry): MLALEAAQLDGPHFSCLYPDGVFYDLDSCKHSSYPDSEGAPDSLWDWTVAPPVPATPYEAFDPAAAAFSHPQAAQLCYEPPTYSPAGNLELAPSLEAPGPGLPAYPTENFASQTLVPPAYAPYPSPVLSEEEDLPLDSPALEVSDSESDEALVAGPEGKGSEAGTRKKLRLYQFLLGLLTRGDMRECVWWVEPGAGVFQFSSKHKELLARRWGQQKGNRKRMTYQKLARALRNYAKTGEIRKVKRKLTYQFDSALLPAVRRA

| Sequence | binding signal (FLI1) | binding signal (ELK1) | binding signal (GABPA) | binding signal (ERG) | binding signal (ELF1) | binding signal (EHF) | binding signal (SPI1) | binding signal (SPIB) | binding signal (ELK3) |
| --- | --- | --- | --- | --- | --- | --- | --- | --- | --- |
| ATAAAG | 1.01 fold enrichment (6-mer frequency, TF over GST control) | 1.01 fold enrichment (6-mer frequency, TF over GST control) | 1.05 fold enrichment (6-mer frequency, TF over GST control) | 1.12 fold enrichment (6-mer frequency, TF over GST control) | 1.06 fold enrichment (6-mer frequency, TF over GST control) | 1.11 fold enrichment (6-mer frequency, TF over GST control) | 1.21 fold enrichment (6-mer frequency, TF over GST control) | 1.1 fold enrichment (6-mer frequency, TF over GST control) | 1.12 fold enrichment (6-mer frequency, TF over GST control) |
| TCCAAA | 1.08 fold enrichment (6-mer frequency, TF over GST control) | 1.18 fold enrichment (6-mer frequency, TF over GST control) | 1.31 fold enrichment (6-mer frequency, TF over GST control) | 1.19 fold enrichment (6-mer frequency, TF over GST control) | 1.18 fold enrichment (6-mer frequency, TF over GST control) | 1.1 fold enrichment (6-mer frequency, TF over GST control) | 1.12 fold enrichment (6-mer frequency, TF over GST control) | 1.17 fold enrichment (6-mer frequency, TF over GST control) | 1.17 fold enrichment (6-mer frequency, TF over GST control) |
| CTGACC | 1.4 fold enrichment (6-mer frequency, TF over GST control) | 1.41 fold enrichment (6-mer frequency, TF over GST control) | 1.41 fold enrichment (6-mer frequency, TF over GST control) | 1.23 fold enrichment (6-mer frequency, TF over GST control) | 1.46 fold enrichment (6-mer frequency, TF over GST control) | 1.59 fold enrichment (6-mer frequency, TF over GST control) | 1.25 fold enrichment (6-mer frequency, TF over GST control) | 1.26 fold enrichment (6-mer frequency, TF over GST control) | 1.33 fold enrichment (6-mer frequency, TF over GST control) |
| TCCGTT | 1.44 fold enrichment (6-mer frequency, TF over GST control) | 1.61 fold enrichment (6-mer frequency, TF over GST control) | 1.42 fold enrichment (6-mer frequency, TF over GST control) | 1.68 fold enrichment (6-mer frequency, TF over GST control) | 1.34 fold enrichment (6-mer frequency, TF over GST control) | 1.4 fold enrichment (6-mer frequency, TF over GST control) | 1.53 fold enrichment (6-mer frequency, TF over GST control) | 1.53 fold enrichment (6-mer frequency, TF over GST control) | 1.54 fold enrichment (6-mer frequency, TF over GST control) |
| CCCTGC | 1.11 fold enrichment (6-mer frequency, TF over GST control) | 1.22 fold enrichment (6-mer frequency, TF over GST control) | 1.12 fold enrichment (6-mer frequency, TF over GST control) | 1.21 fold enrichment (6-mer frequency, TF over GST control) | 1.26 fold enrichment (6-mer frequency, TF over GST control) | 1.17 fold enrichment (6-mer frequency, TF over GST control) | 1.2 fold enrichment (6-mer frequency, TF over GST control) | 1.16 fold enrichment (6-mer frequency, TF over GST control) | 1.18 fold enrichment (6-mer frequency, TF over GST control) |
| CCAATG | 1.14 fold enrichment (6-mer frequency, TF over GST control) | 1.11 fold enrichment (6-mer frequency, TF over GST control) | 1.14 fold enrichment (6-mer frequency, TF over GST control) | 1 fold enrichment (6-mer frequency, TF over GST control) | 1.15 fold enrichment (6-mer frequency, TF over GST control) | 1.03 fold enrichment (6-mer frequency, TF over GST control) | 1.08 fold enrichment (6-mer frequency, TF over GST control) | 1.15 fold enrichment (6-mer frequency, TF over GST control) | 1.08 fold enrichment (6-mer frequency, TF over GST control) |
| CGACGC | 1.11 fold enrichment (6-mer frequency, TF over GST control) | 1.11 fold enrichment (6-mer frequency, TF over GST control) | 1.04 fold enrichment (6-mer frequency, TF over GST control) | 1.05 fold enrichment (6-mer frequency, TF over GST control) | 1.16 fold enrichment (6-mer frequency, TF over GST control) | 1.06 fold enrichment (6-mer frequency, TF over GST control) | 1.06 fold enrichment (6-mer frequency, TF over GST control) | 1.08 fold enrichment (6-mer frequency, TF over GST control) | 1.01 fold enrichment (6-mer frequency, TF over GST control) |
| AAGTTG | 1.09 fold enrichment (6-mer frequency, TF over GST control) | 1.07 fold enrichment (6-mer frequency, TF over GST control) | 1.1 fold enrichment (6-mer frequency, TF over GST control) | 1.08 fold enrichment (6-mer frequency, TF over GST control) | 1.08 fold enrichment (6-mer frequency, TF over GST control) | 1.14 fold enrichment (6-mer frequency, TF over GST control) | 1.13 fold enrichment (6-mer frequency, TF over GST control) | 1.1 fold enrichment (6-mer frequency, TF over GST control) | 1.11 fold enrichment (6-mer frequency, TF over GST control) |
